Activity calls are given as the source filed them. The calls were made as follows: active = hit-call score of the fitted dose curve at least 0.9, where 1 is the maximum; inactive = score below 0.9.

In PubChem BioAssay (EPA / NIEHS) one finds AC50 and outcome data, which are given here for 40 compounds.

Read-out in the assay: Cytochrome P450 (CYP1A1), CYP1A1 (gene 1543)
The assay is described as follows: LTEA_HepaRG_CYP1A1: Life Technologies and Expression Analysis (LTEA) Assay for Cytochrome P450 (CYP1A1) using HepaRG (AID 2283454). The settings on record: mRNA level, 48 h; actives raise or lower the signal. On the procedure:
LTEA_HepaRG is a cell based, multiplexed-readout assay that uses HepaRG, a human liver cell line, with measurements taken at 48 hours after chemical dosing on a 96-well plate.LTEA_HepaRG_CYP1A1 is one of 102 assay component(s) measured in the LTEA HepaRG cell culture assay. It is a marker of NR mediated metabolism.Data from the assay component LTEA_HepaRG_CYP1A1 was analyzed into 1 endpoint. This assay endpoint, LTEA_HepaRG_CYP1A1, was analyzed with bidirectional fitting relative to DMSO as the negative control and baseline of activity. Using a type of inducible reporter, measures of mRNA induction for gain or loss-of-signal activity can be used to understand regulation of transcription factor activity. To generalize the intended target to other relatable targets, this assay endpoint is annotated to the cyp intended target family, where the subfamily is xenobiotic metabolism.
A total of 1060 chemcials from the ToxCast library were tested in eight-point concentration-response experiments. Cell culture and cytotoxicity assays were conducted at Thermo Fisher Scientific's Custom Services facility (Madison, WI). A single lot of human HepaRG cells (Thermo Fisher Scientific, Frederick, MD) was used for the cell culture experiments. 96-well format collagen type I coated plates of human HepaRG cells were prepared using established methods. Briefly, cryopreserved HepaRG cells were thawed, plated at a density of approximately 100,000 cells/well in HepaRG Thaw, Plate, and General Purpose media (HPRG770, Thermo Fisher Scientific), and incubated for 48 hours. 0.5% DMSO was selected as vehicle control to balance the requisite need of DMSO in HepaRG cultures to maintain differentiation (for example, baseline metabolism, proportions of hepatocytes vs. cholangiocytes), while enabling further hepatic receptor pathway activation (for example, PXR and CAR) in response to chemical exposure. 48 hours after plating, the culture medium was replaced with HepaRG Serum-Free Incudtion Media. Cells were exposed to each test chemical in duplicate and maintained in CO2 incubators for another 48 hours. Chemical plates were thawed to room temperature and 200x concentrations of treatment groups were prepared. 8-point conentration-reponse curves were made with the highest exposure at 100 uM, followed by half-log dilutions, all in 0.5% DMSO. Each test plate contained variouse controls, induction positive controls (1mM phenobarbital), cytotoxicity positive controls ([…] aflatoxin B1), vehicle controls (0.5% DMSO), and total lysis controls (0.5% DMSO). Cell morphology images were taken using an Essen IncuCyte FLR automated microscope, with six 96-well plates imaged in about 24 minutes. Images were captured and exported and JPEG files. Spent culture media was transfered to black-well plates for the LDH assay, and remaining media was sorted at -80 C for later use. Cells were treated with RLT buffer and frozen until shipped for gene expression analysis. Total RNA was isolated from the cell suspension in 75 uL of Buffer RLT (Qiagen, Germantown, MD 20874) by Quintiles/Expression Analysis (Durham, NC) using a custom isolation procedure. Total RNA from each plate well was transferred to a preamplification plate. Fluidigm's 96.96 Dynamic ArrayTM (Fluidigm, Amsterdam, the Netherlands) technology was used for gene expression analyses by quantitative reverse transcription polymerase chain reaction (qRT-PCR, performed by Quintiles/Expression Analysis, Durham, NC)89. Standard TaqManTM Assays (Applied Biosystems/ThermoFisher Scientific, Foster City, CA) were used to assess the expression of 93 genes selected based on their selectivity and sensitivity to important hepatic receptors known to be modulated by environmental chemicals; importance in human hepatocyte functionality; and hepatotoxicity. […]
On to `COc1ccc(C(=O)Nc2nc3ccccc3c(NCc3ccccc3)c2C#N)cc1`, for which the half-maximal activity concentration (AC50) is 1.39 µM (active).

As for `C=CCc1ccc(OC)c(OC)c1`, the outcome was inactive.

`O=C(NS(=O)(=O)/C=C/c1cccs1)c1ccc(F)cc1Br`: the concentration at half-maximal activity (AC50) was 50 µM (active).

`O=C(O)c1[nH]n(-c2ccc(S(=O)(=O)O)cc2)c(=O)c1N=Nc1ccc(S(=O)(=O)O)cc1`: the AC50 was 33 µM (active).

For the compound `OCC(O)CO`, the call was inactive.

`Cc1cc(SC2=C(O)C[C@@](CCc3ccc(N)cc3)(C(C)C)OC2=O)c(C(C)(C)C)cc1CO`: the AC50 is 29.6 µM (active).

`CCCCC(CC)COP(=O)(OCC(CC)CCCC)OCC(CC)CCCC` (stereo not given): the AC50 is 25.6 µM (active).

On to `CCCCCCCCCCCCCCCCO`, for which the half-maximal activity concentration (AC50) was 8.36 µM (active).

Turning to `CC(C)c1cccc(C(C)C)c1`, the AC50 was 66.1 µM (active).

As for `CC(C)(C)c1ccccc1`, the half-maximal activity concentration (AC50) is 50 µM (active).

For `NC=O`, the compound was called inactive.

`CCC(C)N(C)C(=O)c1cc2ccccc2c(-c2ccccc2Cl)n1` (stereo not given): the AC50 was 37.7 µM (active).

With `CCCCCCC(C=O)=Cc1ccccc1`, the call was inactive.

`N[C@@H](Cc1c[nH]c2ccccc12)C(=O)O`: the AC50 was 10.9 µM (active).

On to `Oc1ccccc1O`, for which the compound was classed as inactive.

Consider `NC1CCCCC1`, for which the result was inactive.

For `O=C(O)c1cccnc1`, the result was inactive.

With `CC(COCC(C)OC(=O)c1ccccc1)OC(=O)c1ccccc1` (stereo not given), the AC50 is 87.6 µM (active).

For the compound `Cc1ccc(-c2cc(C(F)(F)F)nn2-c2ccc(S(N)(=O)=O)cc2)cc1`, the AC50 is 12.5 µM (active).

For `CCCCc1nc2cccnc2n1Cc1ccc(-c2ccccc2-c2nnn[nH]2)cc1`, the half-maximal activity concentration (AC50) was 50 µM (active).

`CC(=O)O`: the concentration at half-maximal activity (AC50) was 72.2 µM (active).

On to `CCc1cc(C2=C(C(=O)O)N(c3ccccc3C(F)(F)F)S(=O)(=O)c3ccccc32)cc2c1OCO2`, for which the AC50 was 50 µM (active).

In the case of `O=C1NC(=O)C(c2ccccc2)(c2ccccc2)N1`, the AC50 is 65.1 µM (active).

In the case of `CC(C)COC(=O)CCCCC(=O)OCC(C)C`, the result was inactive.

In the case of `CC(=O)S[C@H](C(=O)N[C@H]1Cc2ccccc2[C@H]2CCC[C@@H](C(=O)O)N2C1=O)C(C)C`, the result was inactive.

For `CCCCCCCCCCCCCCOS(=O)(=O)O`, the half-maximal activity concentration (AC50) was 72.7 µM (active).

As to `CSc1ccc(Oc2ccc(S(N)(=O)=O)cc2CN(C)C)cc1C`, the half-maximal activity concentration (AC50) was 69.8 µM (active).

For the compound `CC(C)c1cccc(C(C)C)c1NC(=O)NS(=O)(=O)c1cc(C(C)(C)O)co1`, the result was inactive.

In the case of `CN(C)C(=O)NC1(c2ccccc2)CCN(CC[C@@]2(c3ccc(F)c(F)c3)CN(C(=O)c3ccccc3)CCO2)CC1`, the concentration at half-maximal activity (AC50) was 47 µM (active).

As for `CC(=O)O[C@]1(C(C)=O)CC[C@H]2[C@@H]3C=C(Cl)C4=CC(=O)[C@@H]5C[C@@H]5[C@]4(C)[C@H]3CC[C@@]21C`, the compound was classed as inactive.

On to `CCCCCCC(CCCCCCCCCCC(=O)OCC(COC(C)=O)OC(C)=O)OC(C)=O` (stereo not given), for which the outcome was inactive.

`Cc1ccc(C(C)(C)C)c(O)c1`: the half-maximal activity concentration (AC50) was 41.7 µM (active).

In the case of `Nc1nc(=S)c2[nH]cnc2[nH]1`, the AC50 was 76.1 µM (active).

In the case of `S=c1[nH]c2ccccc2s1`, the AC50 is 10.1 µM (active).

Consider `Oc1ccc(O)cc1`, for which the AC50 is 50 µM (active).

As to `NCCOCCOCCN`, the concentration at half-maximal activity (AC50) is 50 µM (active).

Take `CCCCC(CC)COC(=O)CCCCCCCC(=O)OCC(CC)CCCC` (stereo not given): the AC50 is 50 µM (active).

As for `COC(=O)CCCC(=O)OC`, the outcome was inactive.

Consider `O=C1CCCCC1`, for which the result was inactive.

For `NC(=Nc1ccccc1)Nc1ccccc1`, the AC50 was 50 µM (active).

As usually defined, the AC50 is the midpoint of the concentration-response curve, whichever way the signal moves.
